# High-throughput results as filed in PubChem BioAssay.
# The list is not random: actives were taken first. Their share in the collection is about 2.7%.
# LDHA block = blocks human lactate dehydrogenase A | activity change, % (values are at about 110 or 230 µM) | AID 1347041 | P00338 | 480,000 compounds, 0.15% hits | purified LDHA, NADH/diaphorase-resazurin fluorescence; hits give low values; in the data active means activity change below about -30%; inconclusive means mostly about -25% to -30%;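 further: plate controls were DMSO wells for no effect and wells without enzyme for full effect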
#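 Enzyme activity of human lactate dehydrogenase 5 (2 nM; 0.06 mM NADH, 0.2 mM pyruvate, 5 min, RT) is measured via a resazurin/diaphorase fluorescence readout of residual NADH.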
# 12-LOX inh = blocks human arachidonate 12S-lipoxygenase; P18054; 580,000 compounds, 1.1% hits; Potency, µM (top dose mostly 108 µM), for the others: top-dose activity change, negative = inhibition, hits mostly inhibitors; purified 12hLO, xylenol orange hydroperoxide absorbance; further: potency means the concentration at half of the fitted maximal effect; on the % scale 0 is the no-effect control and ±100 the full control effect
# Target sequence (P18054 whole entry, looked up): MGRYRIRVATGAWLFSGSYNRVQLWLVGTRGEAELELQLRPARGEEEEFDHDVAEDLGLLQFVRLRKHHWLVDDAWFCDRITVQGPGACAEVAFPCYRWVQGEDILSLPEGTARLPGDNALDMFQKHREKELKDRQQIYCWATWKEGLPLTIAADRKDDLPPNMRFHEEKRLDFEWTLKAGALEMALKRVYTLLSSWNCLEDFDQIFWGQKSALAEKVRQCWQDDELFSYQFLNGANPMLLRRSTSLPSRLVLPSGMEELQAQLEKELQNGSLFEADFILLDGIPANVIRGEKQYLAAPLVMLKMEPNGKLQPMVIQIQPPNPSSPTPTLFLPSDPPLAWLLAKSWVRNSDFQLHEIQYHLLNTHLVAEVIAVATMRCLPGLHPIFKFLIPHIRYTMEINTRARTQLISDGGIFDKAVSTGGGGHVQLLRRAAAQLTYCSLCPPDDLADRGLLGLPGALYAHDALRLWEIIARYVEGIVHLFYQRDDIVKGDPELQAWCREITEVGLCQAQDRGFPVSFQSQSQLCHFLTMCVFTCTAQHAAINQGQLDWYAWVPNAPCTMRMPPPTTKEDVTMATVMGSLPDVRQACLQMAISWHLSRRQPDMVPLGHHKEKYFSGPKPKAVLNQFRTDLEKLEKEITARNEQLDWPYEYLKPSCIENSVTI
#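 Hydroperoxide product was detected by ferrous iron/xylenol orange as the 573 to 405 nm absorbance ratio. Arachidonic acid at 40 uM (final) was turned over for 30 min at room temperature by 150 nM human 12hLO, pH 7.0 Hepes buffer, after 15 min compound preincubation.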
# Nrf2 activator = Nrf2 pathway activation | AREc32 ARE-luciferase reporter (MCF7-derived line), luminescence, 24 h | Potency, µM (series often up to 46.1 µM), inactives show top-dose activation, most hits filed as activators | 410,000 compounds, 0.31% hits | AID 624171; further: potency means the concentration at half of the fitted maximal effect; % of control where 0% means no effect; nearly all actives have a fitted effect of over 65% in size
#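 AREc32_Fluc, 1000 cells/well, OPTI-MEM + 5% FBS, o/n 37 deg C 5% CO2; 23 nL cpd by pin tool, 24 hr; Steady-Glo 30 min RT, luminescence.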
# ERG Ets-DNA blk = blocks human ERG Ets domain binding to DNA. P11308. fluorescence polarization, His-ERG Ets domain / labelled DNA. Potency, µM (series often up to 76.9 µM), without a hit: at the top dose FP activity, negative = inhibition, most hits filed as inhibitors. 370,000 compounds, 0.028% hits. AID 624246; active means well fitted inhibition curve with a large enough effect in the polarisation, with a control signal flat; inconclusive means small, poorly fitted or top-dose-only effect, or effect the other way, or a change in a side signal; inactive means no such curve, though single readings can be large or run the other way; the % refers to the polarisation;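 further: polarization taken with two DNA probes labelled with fluorescein and Texas red; potency means the concentration at half of the fitted maximal effect; % of control where 0% means no effect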
#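 His-tagged ERG Ets domain (1 uM in the protein solution; 300mM KCl, 50mM Tris-HCl, 1mM EDTA, 1mM DTT, pH 7.5) received compound, then a probe mix of 5 nM fluorescein-DNA and 100nM Texas-615-DNA. Fluorescence polarization was read for both dyes.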
# Nrf2 block = inhibitors of Nrf2 signaling. A549 ARE-Fluc reporter, luciferase luminescence, 18-24 h. 360,000 compounds, 2.1% hits. AID 504444. Potency, µM (series often up to 46 µM), for the others: top-dose activity change, negative = inhibition, usual class: inhibitors; further: potency means the concentration at half of the fitted maximal effect; on the % scale 0 is the no-effect control and ±100 the full control effect; nearly all actives have a fitted effect of over 60% in size
#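 Concentration-response testing used A549 ARE_Fluc cells at 5000 cells/well. Following an 18-24 h compound incubation, viability was read by fluorescence (Ex 405/Em 525) and luciferase output by luminescence.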
# A549 tox = A549 cytotoxicity, counter-screen for Nrf2 inhibitors. A549 ARE-Fluc cells, CellTiter-Fluor viability, 18-24 h. Potency, µM (top dose mostly 46 µM), for inactives: at the top dose activity change, negative = cytotoxicity, most hits filed as inhibitors. 390,000 compounds, 0.16% hits; further: potency means the concentration at half of the fitted maximal effect; on the % scale 0 is the no-effect control and ±100 the full control effect
#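 Cytotoxicity counterscreen: CellTiter-Fluor fluorescence was measured in A549 ARE_Fluc cells after 18-24 h of compound exposure in a concentration series. The subsequent BugLite luminescent read reports ARE-luciferase activity.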
# * marks the source's active call; other numbers are inactive results; i = inactive; ? = inconclusive; / = no result shown; [ ] = another dose, or the depositor's remark. Unless noted, the call rests on the fitted dose curve; in most records, active means well fitted curve in the direction sought with a large enough effect; inconclusive means small, poorly fitted or top-dose-only effect, or another doubt; inactive means no such curve, though single readings can be large; an effect the other way counts as inactive or inconclusive.
SMILES,LDHA block,12-LOX inh,Nrf2 activator,ERG Ets-DNA blk,Nrf2 block,A549 tox
Cc1ccccc1NC(=S)NCCC(c1ccccc1)c1ccccc1,-8,32µM*,3%,-6%,-3%,9%
Cc1cc(C)c2sc(NC(=O)c3ccc([N+](=O)[O-])o3)nc2c1,3,-5%[57.4 µM],7.9µM*,-10%,11%,-10%
Cc1cc(C)c2nc(N3C(=O)C(O)=C(C(=O)c4ccco4)C3c3cccc(O)c3)sc2c1 (stereo not given),-4,25µM*,6%,7%,9%,-15%
C/C(=N\NC(=O)c1ccc(Cl)cc1)c1ccccn1,-1,22%,?,-7%,3.7µM*,?
O=C1C(O)=C(c2ccccc2)C(c2ccccc2F)N1c1ccc(F)cc1 (stereo not given),-41*,-9%,/,/,/,/
O=C(c1ccc2c(=O)n(C3CCCC3)c(=S)[nH]c2c1)N1CCCCCC1,1,i,-1%,5%,16µM*,-22%
Cc1cccc(C)c1OCC(=O)Nc1cccc(S(=O)(=O)N2CCCCCC2)c1,-2,-22%,0%,/,/,/
CN(C)S(=O)(=O)c1cccc(NC(=S)N/N=C/c2cc(Br)ccc2O)c1,-12,28µM*,7%,6%,-3%,1%
CC12CCC(C1)C(C)(C)C2O (stereo not given),/,18%[176 µM],/,/,/,/
CCCCCOc1ccc(Br)cc1/C(C)=N/NC1=NCCN1,0,?,1%,-8%,-9%,?
COc1cccc(CN2CC[C@H](c3nc4ccccc4s3)C2)c1,/,2%[176 µM],/,/,/,/
O=C(c1ccc(F)cc1F)C1CCN(c2ccc([N+](=O)[O-])cn2)CC1,-1,-21%,1%,-2%,23µM*,-17%
COc1cccc(C(=O)/C(C#N)=C\c2ccc(F)c(Br)c2)c1,2,18µM*,/,/,/,/
CCOC(=O)c1c(-c2ccco2)csc1N,14,-1%,4%,-10%,-5%,?
Cc1oc(-c2nc(C#N)c(N(C)C)o2)cc1S(=O)(=O)N(Cc1ccccc1)C(C)C,3,19%,/,/,/,/
CC(=O)c1cc(Cc2csc(C(C)=O)c2)cs1,-9,-4%,2%,/,29%,-3%
COc1ccccc1C(=O)NCC1CCN(c2ccc(S(=O)(=O)N3CCOCC3)cc2)CC1,0,-16%,2%,/,23µM*,?
CS(=O)(=O)Nc1ccc(N2CCN(c3ccc(C(F)(F)F)cn3)CC2)nc1,3,15%,-1%,?,7.3µM*,-7%
N#Cc1cc2c(nc1N1CCN(C(C(=O)O)c3c[nH]c4ccccc34)CC1)CCCC2 (stereo not given),-1,-2%,/,/,/,/
CCOC(=O)c1c(C)n(-c2ccc(C)cc2)c2c(C(C(C)=O)C(=O)O)c(Br)c(O)c(O)c12 (stereo not given),28,98%,?,-1%,-20%,-13%
O=c1[nH]nc(-c2ccco2)c2c1Nc1nnnn1C2c1ccccc1Cl (stereo not given),?,-4%,/,/,/,/
COc1cccc(NS(=O)(=O)c2ccc3c(c2)NC(=O)C(C)S3)c1 (stereo not given),-5,-15%,2%,6%,21µM*,-13%
COc1ccc(-c2csc3ncnc(Nc4ccccc4)c23)cc1,-8,-20%,0%,0%,/,1%
CCOc1cc(/C=N\NC(=O)c2ccc(NC(=O)CC)cc2)ccc1OC(=O)c1ccccc1,-7,1%,0%,4%,-19%,-27%
Cc1ccc(OCC(=O)NCCCNC(=O)c2ccncc2)cc1,-5,7%,0%,2%,-2%,0%
SMILES,LDHA block,12-LOX inh,Nrf2 activator,ERG Ets-DNA blk,Nrf2 block,A549 tox
CC1(C)N=C(SCC(=O)Nc2ccc(Br)cc2)C(c2ccc(Br)cc2)=N1,7,?,/,/,/,/
COc1ccc(CN[C@@H]2C=C[C@@H](c3c(C)nn(-c4ccc(OC)cc4)c3C)C2)cc1,/,39%[176 µM],/,/,/,/
Cc1ccc(S(=O)(=O)Nc2nc(C)c(NC(=O)Nc3ccc(Cl)cc3Cl)s2)cc1,-14,2µM*,0%,0%,1%,-6%
Cc1ccc(C(=O)Nc2cccc(S(=O)(=O)N3CCCCC3)c2)cc1S(=O)(=O)N1CCOCC1,-3,-5%,0%,-2%,7.3µM*,-6%
O=C(/C=C/c1ccc(Cl)cc1)Nc1ccc(CN2CCOCC2)cc1,1,-16%,2%,13%,21µM*,?
CCNC(=O)C(C)NC(=O)c1cc2ccccc2oc1=O (stereo not given),8,10%,/,/,/,/
Cc1ccc2c(c1)nnn2C1CCN(CC(=O)N(c2ccccc2)c2ccccc2)CC1,-5,-23%,2%,5%,15µM*,?
COc1ccc(OCc2nc3ccccc3n2C(C)C)cc1,0,5%,5%,6%,23µM*,0%
Cc1nn(CC(=O)NC(C)(C)C)c(C)c1S(=O)(=O)N1CCC(C(=O)N2CCCC2)CC1,2,-27%,/,/,/,/
CCCn1nc(C(=O)Nc2ccc(S(=O)(=O)NC)cc2)c2ccccc2c1=O,3,-2%,/,/,/,/
COc1ccc(NC(=S)N/N=C2\CC(C)(C)Oc3ccc(OC)cc32)cc1,-9,?,0%,2%,-2%,-1%
CCOc1ccc(NS(=O)(=O)c2ccc(Cl)c(C(=O)Nc3ccc4oc(C)nc4c3)c2)cc1,10,-8%,/,/,/,/
Cc1ccc(C(C)NS(=O)(=O)C2=Cc3ccccc3CC2)o1 (stereo not given),63,?,/,/,/,/
Cc1c(Cl)cccc1NC(=O)CCN=C1NS(=O)(=O)c2ccccc21,-7,36%,/,/,/,/
COc1ccc(CNC(=O)C(=O)Nc2ccc(C)cc2C)cc1,-31*,29%,/,/,/,/
C=CC[C@@H](Cc1ccc(F)cc1)C(=O)OC[C@H]1CCCN1C(=O)[C@@H](CC=C)CC(=O)N[C@H](CO)Cc1ccccc1,0,-11%,1%,14%,18µM*,?
CC(=O)Oc1c(Cl)cc(Cl)cc1/C=C/c1ccc2ccccc2n1,8,-22%,13µM*,-3%,16%,9%
Fc1cccc(CNc2ncnc3cc(Cl)ccc23)c1F,-4,6%,11%,6%,18µM*,-3%
CN(C)CCCn1c(-c2ccc(COc3ccc(Br)cc3)o2)n[nH]c1=S,-6,14µM*,/,/,/,/
Cc1ccccc1C(=O)Nc1ccc2nc(Nc3cccc(C(F)(F)F)c3)cc(C)c2c1,-2,0%,0%,-2%,18µM*,?
O=C(Nc1cc(Cl)cc(Cl)c1)c1ccc(S(=O)(=O)C2CCS(=O)(=O)C2)cc1 (stereo not given),2,?,/,/,/,/
Cc1nc(NC(=O)CCOc2ccc(Cl)cc2)sc1C,-3,?,/,/,/,/
O=C(COc1ccccc1)N1CCN(c2nnc(-c3ccccc3)c3ccccc23)CC1,-5,-33%,4%,-11%,21µM*,?
